Experimental findings from PubChem BioAssay (Tox21) are described below.

Inconclusive results are not listed. Active and inactive are the calls of the source. Calls come from the whole dose curve; as a rule, active = well fitted inhibition curve with a large enough effect in the signal ratio in the repeat runs (not every such curve was filed as active); inconclusive = weak or mixed curves, or effect the other way; inactive = flat fitted curve, though single readings scatter; the % refers to the signal ratio.
% is set by controls: 0 for no effect and ±100 for the full control effect.

A short description of the experiment: cAMP Responsive Elements (CRE) small molecule antagonists, cell-based qHTS assay (AID 1963591). Particulars: CRE-bla HEK293T, beta-lactamase FRET ratio; series mostly up to 92.4 µM; activity change, negative = inhibition: at the top concentration. The text has this:
U.S. Tox21 Program National Center for Advancing Translational Sciences [NCATS] Division of Preclinical Innovation [DPI] U.S. Environmental Protection Agency [EPA] National Institutes of Environmental Health Sciences [NIEHS] National Toxicology Program [NTP] U.S. Food and Drug Administration [FDA] Tox21 Assay Overview: CREB (cyclic-AMP Responsive Element Binding Protein) is a cellular transcription factor. It binds to certain DNA sequences called cAMP Responsive Elements (CRE) and regulates the transcription of the genes. […] This cell line can be used to find agonists/antagonists of the cyclic AMP signaling pathway. The activation of the report gene under culture conditions can be detected by fluorescence intensity. This cell line has been used to screen the Tox21 10K compound library to […].
Tox21 Assay Protocol Summary: CRE-bla Hek 293T cells were suspended in assay medium (DMEM containing 10% dialyzed FBS, 0.1 mM NEAA, 1 mM sodium pyruvate and 25 mM HEPES) and dispensed at 2,000 cells/4 uL /well into 1536-well black wall/clear bottom plates using a Multidrop Combi (ThermoFisher Scientific, Waltham, MA) dispenser. After the assay plates were incubated at 37 C/5% CO2 for 18 hrs, 23 nL of compounds dissolved in DMSO, positive controls or DMSO only was transferred to the assay plate by a pintool workstation (Kalypsys, San Diego, CA), followed by addition of 1 […] uL of 1.25uM NKH477 (0.25 uM as final concentration) in assay medium using a Flying Reagent Dispenser (Aurora Discovery, San Diego, CA). The plates were incubated at 37 C and 5% CO2 for 3 hrs. Then 1 uL of LiveBLAzer B/G FRET substrate (Invitrogen, Carlsbad, CA) was added to each well using Bioraptr Flying Reagent Dispenser (FRD, Aurora Discovery, San Diego, CA). The plates were incubated at room temperature for 2 h.
A general note: Quantitative high-throughput screening tests each substance at several concentrations.
With `CCCCCCCCc1ccc(Nc2ccc(CCCCCCCC)cc2)cc1`, the “activity change, negative = inhibition” value is -12.7% [at 42.4 µM] (inactive).

For `Cc1ccccc1N=O`, the “activity change, negative = inhibition” value is -3.43% (inactive).

Take `Cc1nc(-c2ccc3c(c2)CCN(CCC2CCC(NC(=O)/C=C/c4ccc(F)cc4)CC2)CC3)no1` (stereo not given): the “activity change, negative = inhibition” value was -2.33% [at 42.4 µM] (inactive).

For `NC(=O)Nc1ccccc1`, the “activity change, negative = inhibition” value was -4.22% (inactive).

Consider `C=CCS(=O)(=O)O`, for which the “activity change, negative = inhibition” value is -0.349% (inactive).

Turning to `O=C(O)c1ccccc1[N+](=O)[O-]`, the “activity change, negative = inhibition” value is 0.229% (inactive).

`COCC(C)OC(C)=O` (stereo not given): the “activity change, negative = inhibition” value is -2.66% (inactive).

Regarding `OCCCC1CCCCC1`, the “activity change, negative = inhibition” value is -3.9% (inactive).

For `Cc1ccccc1C(=O)N1CC/C(=N\OS(=O)(=O)O)c2ccc(Cl)cc21`, the “activity change, negative = inhibition” value is 8.85% [at 42.4 µM] (inactive).

`CC(C)NC(=O)c1ccccc1N`: the “activity change, negative = inhibition” value is 6.28% (inactive).

Take `Nc1c(NC/C=C\COc2cc(CN3CCCCC3)ccn2)c(=O)c1=O`: the activity change, negative = inhibition was -4.15% [at 18.9 µM] (inactive).

For `CC(=O)NCCO`, the “activity change, negative = inhibition” value is 6.06% (inactive).

For the molecule `CC(C)[C@@H]1CC[C@@H](C)CC1=O`, the Potency entry was “inactive”.

`CC[N+](C)(C)c1cccc(O)c1`: the “activity change, negative = inhibition” value was 0.369% [at 42.4 µM] (inactive).

Regarding `Cc1ccc(C=O)cc1`, the “activity change, negative = inhibition” value is 1.13% [at 42.4 µM] (inactive).

`CCCCC(C)C(=O)O` (stereo not given): the “activity change, negative = inhibition” value is 0.161% (inactive).

With `CC(=O)O[C@@H]1C[C@@H]2CC[C@@]1(C)C2(C)C`, the “activity change, negative = inhibition” value was 2.24% (inactive).

For `CCNc1cc(O)ccc1C`, the “activity change, negative = inhibition” value was -0.4% (inactive).

For `CCC(CO)CO`, the “activity change, negative = inhibition” value was -0.0538% (inactive).

With `ClC(c1ccccc1)(c1ccccc1)c1ccccc1`, the “activity change, negative = inhibition” value was -11.4% (inactive).

As for `C[N+](C)(C)CC[N+]1(C)Cc2c(Cl)c(Cl)c(Cl)c(Cl)c2C1`, the “activity change, negative = inhibition” value was 1.14% [at 42.4 µM] (inactive).

As to `CC(=O)c1sc(C)nc1C`, the “activity change, negative = inhibition” value was -5.05% (inactive).

Turning to `CCCCOCCOCCOCCO`, the “activity change, negative = inhibition” value is 0% [at 42.4 µM] (inactive).

For `Oc1ccccc1O`, the “activity change, negative = inhibition” value is -7.15% (inactive).

In the case of `CN(C)C(=O)Oc1ccc[n+](C)c1`, the “activity change, negative = inhibition” value was -6.66% [at 42.4 µM] (inactive).

`NC(=S)N/N=C/c1cccnc1`: the “activity change, negative = inhibition” value is 0.246% [at 42.4 µM] (inactive).

As to `CC(=O)OCCCc1ccccc1`, the “activity change, negative = inhibition” value was -6.64% (inactive).

Take `O=C(O)CCc1ccccc1`: the “activity change, negative = inhibition” value is -0.894% (inactive).

`N[C@@H](Cc1c[nH]c2ccccc12)C(=O)O`: the Potency result was “inactive”.

For the molecule `CCCCC(CC)CCC(CC(C)C)OS(=O)(=O)O` (stereo not given), the “activity change, negative = inhibition” value was 0.39% (inactive).

In the case of `CCCCCCCCCCCCCCO`, the Potency entry was “inactive”.

With `N[C@H](C(=O)O)c1ccc(O)cc1`, the activity change, negative = inhibition was 0.811% [at 18.9 µM] (inactive).

For `CC(=O)NC(Cc1ccccc1)C(=O)O` (stereo not given), the “activity change, negative = inhibition” value was -5.24% [at 42.4 µM] (inactive).

Take `CC1=NN(c2ccc(S(=O)(=O)O)cc2)C(=O)C1`: the “activity change, negative = inhibition” value is -7.89% (inactive).

As for `OCCc1ccccn1`, the “activity change, negative = inhibition” value was -8.61% (inactive).

For the molecule `CN(C)Cc1ccccc1O`, the “activity change, negative = inhibition” value is -10.3% (inactive).

For `Oc1cccc2ccccc12`, the Potency result was “inactive”.

With `O`, the Potency result is “inactive”.

As for `Cc1ccc(C(C)NC(=O)[C@@H](NC(=O)OC(C)C)C(C)C)cc1` (stereo not given in full), the “activity change, negative = inhibition” value is -8.24% (inactive).

Take `CCN(CC#N)c1cccc(C)c1`: the “activity change, negative = inhibition” value was -16.1% (inactive).
